PubChem BioAssay (Tox21)
Inconclusive results are not listed. Active and inactive are the calls of the source. Unless noted, the call rests on the fitted dose curve.

Key:
[1] = Nuclear factor erythroid 2-related factor 2/antioxidant responsive element (Nrf2/ARE) small molecule agonists: qHTS cell viability counter screen in human keratinocytes (AID 1919968; active means well fitted curve in the direction sought with a large enough effect in the repeat runs; an effect the other way counts as inactive or inconclusive; further: nearly all actives have a fitted effect of over 55% in size; further: potency means the concentration at half of the fitted maximal effect)
Procedure, shortened: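 HaCaT ARE reporter line, 1,500 cells/well; 5 h settle, 37 C/5% CO2; cpd in DMSO pinned; 23 h exposure; CellTiter-Fluor, 1 h; fluorescence.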

[2] = Nuclear factor erythroid 2-related factor 2/antioxidant responsive element (Nrf2/ARE) small molecule agonists: luciferase reporter gene qHTS assay in human keratinocytes (AID 1919969); further: nearly all actives have a fitted effect of over 35% in size; further: potency means the concentration at half of the fitted maximal effect
[3] = biological target: Gonadotropin-releasing hormone receptor (Homo sapiens) (UniProt P30968); assay: Human gonadotropin-releasing hormone receptor (GnRHR) small molecule agonists, calcium flux assay in GnRHR-HEK293 cells (AID 1920063); further: nearly all actives have a fitted effect of over 35% in size
Chain of Gonadotropin-releasing hormone receptor (Homo sapiens) (P30968 whole entry, looked up): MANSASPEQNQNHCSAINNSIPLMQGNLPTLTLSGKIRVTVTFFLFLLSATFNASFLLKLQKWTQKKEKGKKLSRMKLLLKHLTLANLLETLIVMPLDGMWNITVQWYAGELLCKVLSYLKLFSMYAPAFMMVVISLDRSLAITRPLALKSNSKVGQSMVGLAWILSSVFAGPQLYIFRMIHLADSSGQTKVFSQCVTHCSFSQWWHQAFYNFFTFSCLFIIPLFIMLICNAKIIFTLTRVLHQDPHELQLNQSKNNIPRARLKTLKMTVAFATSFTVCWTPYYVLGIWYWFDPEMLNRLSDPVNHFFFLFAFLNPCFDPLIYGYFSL
Procedure, shortened: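 GnRHR-HEK293, 1500 cells/well, 18 h 37 C/5% CO2; Ca dye 1 h 37 C; cpd pinned (DMSO), agonist mode; kinetic FL 480/540, 3 min, 1 s reads; 15 conc, n=3.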

[4] = biological target: KiSS-1 receptor (Homo sapiens) (UniProt Q969F8); assay: Human kisspeptin (KISS1R) small molecule agonists, calcium flux assay in KISS1R-HEK293 cells (AID 1920064; active means well fitted curve in the direction sought with a large enough effect in the repeat runs; an effect the other way counts as inactive or inconclusive)
Chain of KiSS-1 receptor (Homo sapiens) (Q969F8 whole entry, looked up): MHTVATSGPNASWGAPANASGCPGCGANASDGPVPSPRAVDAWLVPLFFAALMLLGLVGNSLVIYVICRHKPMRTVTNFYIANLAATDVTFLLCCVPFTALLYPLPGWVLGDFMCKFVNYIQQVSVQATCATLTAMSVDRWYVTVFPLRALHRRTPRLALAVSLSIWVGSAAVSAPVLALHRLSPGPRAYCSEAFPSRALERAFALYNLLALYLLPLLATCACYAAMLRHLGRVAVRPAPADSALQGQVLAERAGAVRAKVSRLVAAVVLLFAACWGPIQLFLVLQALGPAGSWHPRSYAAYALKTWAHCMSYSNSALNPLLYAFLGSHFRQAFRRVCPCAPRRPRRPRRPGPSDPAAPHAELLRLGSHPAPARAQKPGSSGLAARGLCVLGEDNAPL
Procedure, shortened: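 Stable human KISS1R HEK293 line; 18 h plating, 37 C/5% CO2; calcium dye 1 h 37 C; compound pin transfer; kinetic fluorescence Ex/Em 480/540, 3 min.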

[5] = G protein-coupled receptor (GPCR) small molecule agonists, calcium flux assay: HEK293 wild type cell line counter screen (AID 1920065)
Procedure, shortened: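 Kinetic fluorescence at Ex/Em 480/540, recorded every second over 3 min, served as the read-out after compound addition. Each compound was tested at 15 concentrations in triplicate on cells pre-loaded with calcium dye for 1 h.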

[6] = p53 small molecule agonists, cell-based qHTS assay with human liver microsomes (AID 1963577);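 further: p53 response element beta-lactamase reporter cells with liver microsomes plus NADPH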
Procedure, shortened: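 p53RE-bla cells; 5 h settle, 37 C/5% CO2; cpd + HLM 0.5 mg/mL + NADPH 0.5 mg/mL (final); 16 h 37 C; LiveBLAzer 2 h RT dark; fluorescence readout.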

[7] = p53 small molecule agonists, cell-based qHTS assay with rat liver microsomes (AID 1963578)
Procedure, shortened: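 Rat liver microsome activation: microsomes 0.5 mg/mL, NADPH 0.5 mg/mL final; p53RE-bla cells, 16 h 37 C; LiveBLAzer readout, 2 h RT dark.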

[8] = p53 small molecule agonists, cell-based qHTS assay with human liver microsomes: qHTS cell viability counter screen (AID 1963579); further: nearly all actives have a fitted effect of over 45% in size; further: potency means the concentration at half of the fitted maximal effect
Procedure, shortened: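 Luminescent CellTiter-Glo read-out, 30 min at room temperature, gauged cytotoxicity in p53RE-bla cells exposed 16 h at 37 C to DMSO-dissolved compounds with metabolic activation by human liver microsomes and NADPH, each 0.5 mg/mL final.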

[9] = p53 small molecule agonists, cell-based qHTS assay with rat liver microsomes: qHTS cell viability counter screen (AID 1963580); further: nearly all actives have a fitted effect of over 45% in size; further: potency means the concentration at half of the fitted maximal effect
Procedure, shortened: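 In HCT-116 cells carrying a p53 response element-bla reporter, compounds were metabolically activated in situ by rat liver microsomes with NADPH over 16 h. Cell ATP content then served as the cytotoxicity measure.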

[10] = p53 small molecule agonists, cell-based qHTS assay: qHTS cell viability counter screen (AID 1963581); further: nearly all actives have a fitted effect of over 45% in size; further: potency means the concentration at half of the fitted maximal effect
Procedure, shortened: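 HCT-116 p53RE-bla cells, 4,000/well, plated 5 h before compound pin transfer; 16 h at 37 C; bla substrate 2 h RT; then CellTiter-Glo, 30 min RT, luminescence.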

[11] = biological target: 5-hydroxytryptamine receptor 2A (Homo sapiens) (UniProt P28223); assay: 5-hydroxytryptamine receptor 2A (HTR2A) small molecule antagonists, cell-based qHTS assay (AID 1963586); further: nearly all actives have a fitted effect of over 45% in size; further: potency means the concentration at half of the fitted maximal effect
Chain of 5-hydroxytryptamine receptor 2A (Homo sapiens) (P28223 whole entry, looked up): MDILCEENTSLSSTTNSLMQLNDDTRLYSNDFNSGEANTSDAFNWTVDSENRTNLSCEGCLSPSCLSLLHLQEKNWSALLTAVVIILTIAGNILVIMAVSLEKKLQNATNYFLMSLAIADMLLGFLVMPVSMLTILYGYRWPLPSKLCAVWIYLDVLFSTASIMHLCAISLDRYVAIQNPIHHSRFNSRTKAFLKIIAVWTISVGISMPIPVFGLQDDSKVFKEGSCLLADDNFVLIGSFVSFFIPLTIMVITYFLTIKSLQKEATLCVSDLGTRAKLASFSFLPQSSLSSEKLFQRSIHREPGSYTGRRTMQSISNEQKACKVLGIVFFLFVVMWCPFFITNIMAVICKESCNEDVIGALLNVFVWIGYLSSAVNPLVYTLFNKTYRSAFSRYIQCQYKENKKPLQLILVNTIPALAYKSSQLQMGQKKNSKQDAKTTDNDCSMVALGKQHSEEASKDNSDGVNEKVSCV
Procedure, shortened: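 Antagonist-mode intracellular calcium assay: DOI (4 nM) added after 5 min compound pre-incubation at room temperature to dye-loaded HTR2A-CHO cells. Fluorescence followed for 3 min, sampled every second.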

[12] = biological target: 5-hydroxytryptamine receptor 2A (Homo sapiens) (UniProt P28223); assay: 5-hydroxytryptamine receptor 2A (HTR2A) small molecule agonists, cell-based qHTS assay (AID 1963587); further: nearly all actives have a fitted effect of over 30% in size; further: potency means the concentration at half of the fitted maximal effect
Procedure, shortened: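 HTR2A-CHO cells, plated 18 h at 37 C/5% CO2, dye-loaded 1 h at 37 C; compounds in DMSO added by pin tool (agonist mode). Intracellular calcium flux read as kinetic fluorescence on FDSS over 2 min at 1 s intervals.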

[13] = biological target: Muscarinic acetylcholine receptor M1 (Homo sapiens) (UniProt P11229); assay: Cholinergic receptor muscarinic 1 (CHRM1) small molecule antagonists, cell-based qHTS assay (AID 1963588); further: nearly all actives have a fitted effect of over 40% in size; further: potency means the concentration at half of the fitted maximal effect
Chain of Muscarinic acetylcholine receptor M1 (Homo sapiens) (P11229 whole entry, looked up): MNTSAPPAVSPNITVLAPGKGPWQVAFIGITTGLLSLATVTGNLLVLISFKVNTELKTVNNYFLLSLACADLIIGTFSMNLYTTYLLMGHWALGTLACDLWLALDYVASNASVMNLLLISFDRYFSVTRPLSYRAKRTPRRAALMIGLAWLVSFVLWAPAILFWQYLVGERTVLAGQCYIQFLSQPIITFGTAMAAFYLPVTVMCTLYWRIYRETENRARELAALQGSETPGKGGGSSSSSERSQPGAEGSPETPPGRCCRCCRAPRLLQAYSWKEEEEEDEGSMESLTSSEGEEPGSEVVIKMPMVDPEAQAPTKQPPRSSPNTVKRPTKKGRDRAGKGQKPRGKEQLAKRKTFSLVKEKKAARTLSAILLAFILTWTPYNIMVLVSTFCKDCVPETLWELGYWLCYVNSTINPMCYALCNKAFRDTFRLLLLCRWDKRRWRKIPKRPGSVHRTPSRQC
Procedure, shortened: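 CHRM1-CHO calcium-flux assay, antagonist mode. Cells were seeded 18 h, dye-loaded 1 h at 37 C and given compound for 5 min at RT, then acetylcholine was added at 50nM. FDSS fluorescence was read 3 min; 15 concentrations, three runs.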

[14] = biological target: Muscarinic acetylcholine receptor M1 (Homo sapiens) (UniProt P11229); assay: Cholinergic receptor muscarinic 1 (CHRM1) small molecule agonists, cell-based qHTS assay (AID 1963589); further: nearly all actives have a fitted effect of over 35% in size; further: potency means the concentration at half of the fitted maximal effect
Procedure, shortened: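 Human M1 in stable CHO line; 18 h plating, 1 h dye load 37 C; cpd added (agonist mode); Ca2+ fluorescence kinetic read, 1 s intervals; 15 conc, 3 runs.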

[15] = cAMP Responsive Elements (CRE) small molecule antagonists, cell-based qHTS assay (AID 1963591; active means well fitted inhibition curve with a large enough effect in the signal ratio in the repeat runs, not every such curve was filed as active; the % refers to the signal ratio; further: potency means the concentration at half of the fitted maximal effect)
Procedure, shortened: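 Beta-lactamase reporter read by FRET substrate (LiveBLAzer B/G) after 2 h at room temperature. CRE-bla HEK293T cells had received compound plus 0.25 uM (final) NKH477 for 3 h at 37 °C.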

[16] = biological target: Beta-2 adrenergic receptor (Homo sapiens) (UniProt P07550); assay: Adrenergic beta2 receptor (ADRB2) small molecule antagonists, cell-based qHTS assay (AID 1963592); further: nearly all actives have a fitted effect of over 50% in size; further: potency means the concentration at half of the fitted maximal effect
Chain of Beta-2 adrenergic receptor (Homo sapiens) (P07550 whole entry, looked up): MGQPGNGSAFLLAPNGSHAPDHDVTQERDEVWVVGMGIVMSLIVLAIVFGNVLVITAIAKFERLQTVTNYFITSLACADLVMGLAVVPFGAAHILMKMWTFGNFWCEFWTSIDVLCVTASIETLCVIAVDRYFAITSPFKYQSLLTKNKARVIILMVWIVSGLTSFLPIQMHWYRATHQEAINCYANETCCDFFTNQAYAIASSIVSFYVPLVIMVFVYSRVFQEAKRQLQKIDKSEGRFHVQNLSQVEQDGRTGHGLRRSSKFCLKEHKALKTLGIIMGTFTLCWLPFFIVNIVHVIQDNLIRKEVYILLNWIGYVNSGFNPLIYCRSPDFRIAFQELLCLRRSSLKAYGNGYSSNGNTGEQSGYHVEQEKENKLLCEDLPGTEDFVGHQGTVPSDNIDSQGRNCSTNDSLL
Procedure, shortened: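 Cells (CHO, stable ADRB2 overexpression) incubated 18-20hr at 37C; compounds added from DMSO; agonist mix (1nM isoproterenol, 100uM IBMX, 25uM Ro-20-1724) added; 0.5hr RT; d2-cAMP and anti-cAMP-cryptate added; 1hr RT; 665/615 nm read.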

[17] = biological target: D(2) dopamine receptor (Homo sapiens) (UniProt P14416); assay: Dopamine D2 receptor (DRD2) small molecule agonists, cell-based qHTS assay (AID 1963594); further: nearly all actives have a fitted effect of over 35% in size
Chain of D(2) dopamine receptor (Homo sapiens) (P14416 whole entry, looked up): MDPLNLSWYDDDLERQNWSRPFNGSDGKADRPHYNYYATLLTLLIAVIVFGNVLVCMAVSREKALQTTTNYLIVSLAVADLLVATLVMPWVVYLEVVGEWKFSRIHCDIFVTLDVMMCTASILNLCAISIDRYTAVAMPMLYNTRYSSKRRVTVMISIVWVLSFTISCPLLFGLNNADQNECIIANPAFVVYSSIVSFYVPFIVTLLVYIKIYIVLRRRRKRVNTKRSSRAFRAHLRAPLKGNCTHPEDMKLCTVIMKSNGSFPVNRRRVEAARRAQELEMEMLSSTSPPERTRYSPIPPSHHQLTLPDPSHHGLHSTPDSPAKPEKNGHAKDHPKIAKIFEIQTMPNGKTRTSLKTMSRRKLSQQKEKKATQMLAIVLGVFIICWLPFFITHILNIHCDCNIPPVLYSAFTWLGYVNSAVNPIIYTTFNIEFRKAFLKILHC
Procedure, shortened: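 HEK293 cells stably expressing DRD2 were cultured 24 h at 37 C, then given Ro20-1724 (0.1 mM final) and compounds for 10 min at room temperature. NKH477 (200nM) was then added for 30 min. cAMP was read by HTRF.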

[18] = biological target: D(2) dopamine receptor (Homo sapiens) (UniProt P14416); assay: Dopamine D2 receptor (DRD2) small molecule antagonists, cell-based qHTS assay (AID 1963595; active means well fitted inhibition curve with a large enough effect in the signal ratio in the repeat runs, with a control signal flat; the % refers to the signal ratio; further: potency means the concentration at half of the fitted maximal effect)
Procedure, shortened: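 Cells were plated and grown for 24 h at 37 °C. Ro20-1724 (0.1 mM final) went in first, then compound for 10 min. NKH477 (200 nM) with quinpirole (12 nM) followed for 30 min at RT, then HTRF detection reagents for 1 h.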

[19] = cAMP Responsive Elements (CRE) small molecule agonists, cell-based qHTS assay (AID 1963590)
Procedure, shortened: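 HEK 293T CRE-bla, 2,000 cells/well, 18 h preincubation 37 C/5% CO2; cpds (DMSO) pinned, 3 h; LiveBLAzer B/G FRET substrate, 2 h RT.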

[20] = biological target: Beta-2 adrenergic receptor (Homo sapiens) (UniProt P07550); assay: Adrenergic beta2 receptor (ADRB2) small molecule agonists, cell-based qHTS assay (AID 1963593);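 further: CHO cells stably overexpressing human ADRB2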
Procedure, shortened: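 CHO cells stably over-expressing ADRB2 were plated overnight at 37C, then dosed with compounds plus a stimulation mix containing 100uM IBMX and 25uM Ro-20-1724 for 0.5hr at room temperature. cAMP was measured by HTRF competition, 1hr.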

Measured: Potency

CC1=C(C)C(=O)C(CCCCC#CCCCC#CCO)=C(C)C1=O
active: [2] 29.8 µM
not listed: [19] | [20]
inactive: all other assays above

OCCCCC(O)CO (stereo not given)
not listed: [15]
inactive: all other assays above

CC1=CC[C@H](C(C)C)C=C1
not listed: [19] | [20]
inactive: all other assays above

COc1ccc(C(=O)c2ccc(OC)cc2O)c(O)c1
active: [2] 69.1 µM
not listed: [19] | [20]
inactive: all other assays above

CC(=O)CC(c1ccc([N+](=O)[O-])cc1)c1c(O)c2ccccc2oc1=O (stereo not given)
not listed: [16] | [19]
inactive: all other assays above

CCOC(=N)CC(=O)OCC
not listed: [20]
inactive: all other assays above

COCCCN1CCC(NC(=O)c2cc(Cl)c(N)c3c2OCC3)CC1
inactive: all assays above

CCCCCOC(=O)CCCC
not listed: [15] | [17] | [20]
inactive: all other assays above

CN1C(=O)N(c2ccccc2Br)Cc2cnc(Nc3ccc4c(c3)OCC(CO)O4)nc21 (stereo not given)
active: [1] 54.5 µM | [15] 57 µM
not listed: [16] | [18] | [19] | [20]
inactive: all other assays above

O=C(O)CCCCCCC(=O)O
inactive: all assays above

Nc1ccc2cc(S(=O)(=O)O)cc(O)c2c1
not listed: [16] | [17] | [18] | [19] | [20]
inactive: all other assays above

C=CS(=O)(=O)O
not listed: [15] | [20]
inactive: all other assays above

Cc1cc(O)c(C(C)(C)C)cc1Sc1cc(C(C)(C)C)c(O)cc1C
active: [1] 13.7 µM | [8] 9.11 µM | [9] 20.4 µM | [10] 5.75 µM | [12] 43.6 µM | [13] 26.5 µM | [14] 48.9 µM | [16] 27.3 µM
inactive: [2] | [3] | [4] | [5] | [6] | [7] | [11] | [17]

CC(=O)Nc1ccn(C2COC(COC(=O)c3ccccc3)O2)c(=O)n1 (stereo not given)
not listed: [15] | [19] | [20]
inactive: all other assays above

O=C(O)Cc1ccc2c(c1)C(=O)c1ccccc1CO2
not listed: [15] | [19] | [20]
inactive: all other assays above

CCCCCCCC/C=C\CCCCCCCCOCCO
active: [1] 22.4 µM | [8] 53 µM | [9] 53 µM | [10] 21.1 µM | [11] 24.4 µM
not listed: [15] | [18] | [19] | [20]
inactive: all other assays above

Cc1ccc(-n2nc(C(C)(C)C)cc2NC(=O)Nc2ccc(OCCN3CCOCC3)c3ccccc23)cc1
not listed: [15] | [16] | [19] | [20]
inactive: all other assays above

O=C(O)CCSCCC(=O)O
not listed: [13] | [16]
inactive: all other assays above

N#C[C@@H]1CC(F)(F)CN1C(=O)CNC1CC2CCC(C1)N2c1ncccn1 (stereo not given in full)
not listed: [13] | [16]
inactive: all other assays above

O=c1[nH]cnc2ccccc12
active: [2] 0.0631 µM
not listed: [14] | [15]
inactive: all other assays above

CCCC1CCCC(=O)O1 (stereo not given)
not listed: [14] | [15] | [19] | [20]
inactive: all other assays above

CCCCCCCC[P+](CCCCCCCC)(CCCCCCCC)CCCCCCCC
active: [1] 4.83 µM | [8] 8.09 µM | [9] 20.3 µM | [10] 2.56 µM | [12] 24.4 µM
not listed: [15] | [18] | [19] | [20]
inactive: all other assays above

C=CC(=O)OCC(O)COc1ccccc1 (stereo not given)
active: [1] 61.1 µM | [2] 68.6 µM
not listed: [15] | [19] | [20]
inactive: all other assays above

O=C1OC(=O)C2CCCCC12 (stereo not given)
not listed: [13] | [20]
inactive: all other assays above

CC(=O)Nc1ccc(C)cc1C
not listed: [13] | [20]
inactive: all other assays above

CO[Si](OC)(OC)OC
not listed: [13] | [20]
inactive: all other assays above

Cc1ncc(CO)c(C=O)c1O
not listed: [15] | [16] | [19] | [20]
inactive: all other assays above

Cc1nc2n(c(=O)c1CCN1CCC(C(=O)c3ccc(F)cc3)CC1)CCS2
active: [11] 0.0041 µM | [18] 0.0668 µM
not listed: [13] | [14]
inactive: all other assays above

CCCCCCCC
not listed: [14] | [20]
inactive: all other assays above

CC(C)SCc1ccco1
not listed: [15] | [19]
inactive: all other assays above
